# Screening data from PubChem BioAssay.
# PINK1 modulator: modulators of PINK1 expression; PINK1 immunofluorescence, high-content cytometry, 24 h; Potency, µM (titrated, usually from 76.6 µM), hits mostly activators; hit rate 0.2% among 410,000; AID 624263; active means well fitted activation curve with a large enough effect; inconclusive means small, poorly fitted or top-dose-only effect; cell line not stated here; further: nearly all actives have a fitted effect of over 65% in size
#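 PINK1 protein, normally rapidly degraded, was detected by immunofluorescence after 24 hour compound treatment of a stable cell line. Titration data (5 concentrations) came from laser-scanning cytometry, with CCCP-treated wells as controls.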
# ClpP mod: qHTS Assay for Activators of ClpP; ATP-dependent Clp protease proteolytic subunit (Bacillus subtilis (strain 168)), P80244; purified B. subtilis ClpP, FRET peptide cleavage, 20 min; Potency, µM (doses to about 57.5 µM); hit rate 1.9% among 340,000; active means well fitted falling curve with a large enough effect; inconclusive means small, poorly fitted or top-dose-only effect; inactive means no such curve, though single readings can be large or run the other way; further: the source files actives as falling curves though it sought activators and does not explain the sign; nearly all actives have a fitted effect of over 65% in size
# Target sequence (P80244 whole entry, looked up): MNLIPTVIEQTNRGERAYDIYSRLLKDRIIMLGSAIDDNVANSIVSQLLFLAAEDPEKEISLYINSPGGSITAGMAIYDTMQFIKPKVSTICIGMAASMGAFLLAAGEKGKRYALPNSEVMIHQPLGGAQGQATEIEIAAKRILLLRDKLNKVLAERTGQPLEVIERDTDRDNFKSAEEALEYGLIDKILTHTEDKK
#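 Buffer: 100 mM Tris/HCl pH8, 100 mM KCl, 0.05% low protease BSA, 2.5% glycerol, 0.01% Tween-20. ClpP 10 microg/mL final; 20 min RT; delta FRET normalized to ADEP and DMSO controls.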
# RORgamma inh: inhibitors of mouse ROR gamma transcriptional activity. P51450. Drosophila S2 Gal4-RORgamma UAS-luciferase reporter, 20 h. Potency, µM (doses to about 53.6 µM), usual class: inhibitors. hit rate 5.4% among 310,000; further: nearly all actives have a fitted effect of over 60% in size
#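 Schneider cells (Drosophila), stable Gal4 DBD–ROR gamma + UAS-luc; 1 hr cmpd preincubation; Cu2+ induction 700 uM final; 20 hr ambient; luminescence.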
# Gal4-VP16 FLuc: Gal4-VP16 reporter inhibition counter-screen; Drosophila S2 Gal4-VP16 UAS-luciferase, luminescence, 20 h; Potency, µM (doses to about 53.6 µM), most hits filed as inhibitors; hit rate 3.5% among 310,000; AID 2546;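 further: Gal4-VP16 expression switched on by copper sulfate through the metallothionein promoter; nearly all actives have a fitted effect of over 50% in size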
# Epigenetic derep: epigenetic control regulation, reporter derepression | Potency, µM (titrated, usually from 53.9 µM), hits mostly activators | AID 1865 | hit rate 0.2% among 280,000 | murine LDR cells, GFP reporter derepression, 30 h; further: nearly all actives have a fitted effect of over 60% in size
#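 Readout is the number of GFP-expressing murine LDR cells, counted by cytometry following washing. Cells were treated with compound for 30 h at 37 C; the stably integrated CMV-GFP locus is normally silent.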
# Sfp PPTase inh: blocks B. subtilis Sfp PPTase activity; Biochemical Sfp PPTase activity, qHTS; Potency, µM, usual class: inhibitors; hit rate 3.5% among 310,000;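 further: the enzyme is Sfp with the accession as filed and its product quenches rhodamine fluorescence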
#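 Fluorescence-quenching assay: 15 nM Sfp-PPTase preincubated 15 min at room temperature with compound, then 5 uM rhodamine-CoA and 12.5 uM BHQ-2-labelled YbbR peptide added. Fluorescence (ex 525/em 598 nm) read at start and after 30 min; difference gives rate.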
# Numbers stand for hits; i = inactive; ? = inconclusive; nt = no result given; ! = not active in a repeat. The list is not random: actives were taken first. Their share in the collection is about 8.1%. Unless noted, the call rests on the fitted dose curve; in most records, active means well fitted curve in the direction sought with a large enough effect; inconclusive means small, poorly fitted or top-dose-only effect, or another doubt; inactive means no such curve, though single readings can be large; an effect the other way counts as inactive or inconclusive.
SMILES,PINK1 modulator,ClpP mod,RORgamma inh,Gal4-VP16 FLuc,Epigenetic derep,Sfp PPTase inh
Cc1ccc(-c2cc(C(=O)NCc3ccccn3)c3ccccc3n2)cc1,i,14µM,i,i,i,i
CC(C)Cn1c(N)c(C(=O)COC(=O)c2cc(-c3ccco3)nc3ccccc23)c(=O)n(C)c1=O,?,i,i,i,i,20µM!
Cc1cnc(-n2ncc(C(=O)NCC(C)(C)N3CCOCC3)c2C(C)C)nc1-c1ccc(F)cc1,i,nt,nt,nt,nt,nt
Cc1ccc(Cc2nc3ccccc3nc2SCC(=O)NCc2ccc(F)cc2)cc1,i,i,nt,nt,i,nt
Cc1ccc(CN(Cc2ccco2)C(=S)Nc2ccccc2C)cc1,i,i,?,i,i,i
O=C(Cc1ccccc1)N/N=C/c1ccc(-c2ccc([N+](=O)[O-])cc2)o1,7.9µM,i,i,i,?,i
Cc1sc2ncnc(SCc3ccc(C(=O)O)cc3)c2c1C,i,i,i,i,i,i
CCCNC(=O)c1nnsc1S(=O)(=O)c1ccc(Cl)cc1,i,nt,1.1µM,3.2µM,?,13µM
COc1ccc(-n2c(C)c3c(OC)cccc(=O)c3c2C)cc1,i,i,i,i,i,i
Cc1c(Cl)cccc1NC(=S)N(Cc1cccs1)C1CCCC1,i,i,11µM,?,i,i
Nc1nc2c([nH]c(=S)n2C2OC(CO)C(O)C2O)c(=O)[nH]1 (stereo not drawn),i,nt,i,i,i,45µM
COCCNC(=O)c1cc(-c2ccccc2OC)on1,i,i,i,i,i,i
C=C1C=C(C(F)F)n2ncc(C(=O)N3CCN(c4ccccc4)CC3)c2N1,i,i,nt,nt,nt,nt
CCCCc1ccc(NC(=S)NCCc2ccc(F)cc2)cc1,i,nt,2.2µM,5.6µM,i,i
Cc1c(CC(=O)NCCc2ccccc2)c(=O)oc2c(C)c3occ(C(C)(C)C)c3cc12,i,32µM,nt,nt,i,nt
COc1ccc2[nH]c(=O)c(CNc3ccc(C)cc3C)cc2c1,i,nt,i,i,i,45µM
CC(=O)N1CCN(c2ccc(NC(=S)NC(=O)c3ccc(C)c([N+](=O)[O-])c3)cc2)CC1,i,32µM,?,7.9µM,i,i
CCOc1ccc(NS(=O)(=O)c2ccc(C(=O)N3CC(C)OC(C)C3)cc2)cc1 (stereo not drawn),i,i,nt,nt,nt,nt
CC(C)NC(=S)N/N=C/c1ccc2c(c1)OCCO2,i,i,2.2µM,?,i,i
COc1ccc2c(c1)CCc1cnc(N)nc1-2,i,nt,i,i,i,i
CCc1c(C)sc(NC(=O)c2cc(-c3ccc(OC)cc3)on2)c1C#N,i,i,nt,nt,i,nt
COc1nc(C)nc2c1sc1nc3c(cc12)COC(C)(C)C3,i,28µM,i,i,i,i
O=c1c2c3c(sc2nc2n1CCCCC2)CCCC3,i,i,i,i,i,32µM
COc1ccc2[nH]c(=O)c(CN(Cc3ccco3)C(c3nnnn3Cc3ccccc3)C(C)C)cc2c1 (stereo not drawn),i,?,?,i,i,i
Cc1cc(N2CCCN(C)CC2)nc2cc(Cl)ccc12,i,32µM,?,i,i,i
SMILES,PINK1 modulator,ClpP mod,RORgamma inh,Gal4-VP16 FLuc,Epigenetic derep,Sfp PPTase inh
Cc1nc(-c2ccc(Cl)cc2)sc1C1(C)CC(c2cccnc2)=NO1 (stereo not drawn),i,i,i,i,i,56µM
O=C(CSc1nc2ccccc2c(=O)n1CCC(=O)NC1CCCCC1)Nc1ccccc1Cl,i,i,nt,nt,i,nt
C/C(=N\NC(=S)Nc1cccc(C)c1)c1cc2ccccc2o1,i,nt,2.5µM,?,i,i
COc1ccc2c(Cl)c(C(N)=O)sc2c1,i,i,i,i,i,i
O=C(Nc1ccc(-c2nnc(-c3ccco3)o2)cc1)C(c1ccccc1)c1ccccc1,i,28µM,i,i,i,i
Cc1cccc(CN2C[C@H](Sc3ccccn3)C[C@H]2C(=O)Nc2ccc3sc(C)nc3c2)c1,i,nt,nt,nt,nt,nt
CC(=O)C1=C(C)NC(SCC(=O)c2ccc(Cl)c(Cl)c2)=C(C#N)C1c1ccco1 (stereo not drawn),nt,i,?,i,i,3.55µM
CC(C)(C)c1ccc(NC(=O)CSc2nnc(-c3n[nH]c4ccccc34)o2)cc1,i,31.6µM,i,?,?,i
CCc1ccc(-c2cc(-c3n[nH]c(=S)n3CC)c3ccccc3n2)cc1,nt,nt,2µM,i,i,i
COc1ccc(-c2c[n+]3c(n2-c2ccccc2)CCCCC3)cc1,i,i,?,?,i,i
COc1cccc(NCc2nnc(SC(C(=O)N(C)C)c3ccccc3)n2C2CCCCC2)c1 (stereo not drawn),i,i,nt,nt,nt,nt
O=C(Nc1ccc(-c2cccc(F)c2)cc1)C1CCCN(Cc2ccccn2)C1 (stereo not drawn),i,i,13µM,11µM,nt,i
O=C(CN1C(=O)/C(=C/c2c(F)cccc2Cl)Oc2ccccc21)NCc1ccco1,nt,nt,i,i,i,40µM
COCc1c(C(=O)NC2CCCC2)cnn1-c1nccc(-c2ccco2)n1,i,nt,nt,nt,nt,nt
COc1ccc(-c2nc3cnc(N4CCNCC4)nc3n(CCc3ccccc3)c2=O)cc1,i,nt,i,i,nt,?
CN(C)/[N+]([O-])=N/Oc1ccc([N+](=O)[O-])cc1[N+](=O)[O-],i,nt,nt,nt,nt,nt
O=C(O)c1ccc(N/N=C/c2ccc3nccnc3c2)cc1,i,i,0.1µM,0.316µM,i,i
